High-throughput results deposited in PubChem BioAssay by several laboratories.
In the library only some 4.9% were active in any assay of this set; here they are far more common.
PP1 counter – PP1-alpha phosphatase inhibitors, primary screen, counter-screen for PP5 inhibitor project, biochemical, fluorescence, OMFP substrate, single point | Serine/threonine-protein phosphatase PP1-alpha catalytic subunit (Homo sapiens), P62136 | purified PP1alpha | inhibition, % at 6.7 µM | 320,000 compounds, 0.9% hits | AID 2235, 2010;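 active = inhibition above the mean inhibition of all tested compounds plus 3 SD, computed separately for each screening campaign, cut at about 15% in these data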
Target sequence (P62136 whole entry, looked up): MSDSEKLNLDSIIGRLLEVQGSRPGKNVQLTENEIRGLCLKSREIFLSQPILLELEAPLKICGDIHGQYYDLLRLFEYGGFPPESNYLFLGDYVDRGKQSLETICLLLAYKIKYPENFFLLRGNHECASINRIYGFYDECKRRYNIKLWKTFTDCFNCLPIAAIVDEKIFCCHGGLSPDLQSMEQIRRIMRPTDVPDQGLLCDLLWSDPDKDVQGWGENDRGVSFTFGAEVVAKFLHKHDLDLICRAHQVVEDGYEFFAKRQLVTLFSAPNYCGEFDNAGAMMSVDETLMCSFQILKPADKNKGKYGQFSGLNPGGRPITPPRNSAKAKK
Calb FLC – C. albicans growth inhibition with fluconazole, primary screen, CaCi-2 strain, Alamar Blue fluorescence; growth inhibition, % (test concentration not listed); AID 1979, 2009; 300,000 compounds, 0.57% hits; C. albicans CaCi-2 (fluconazole-resistant clinical isolate) + fluconazole, 48 h;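 active = growth inhibition above about 58% in most replicates, limit read from the data, passing the limit was not always enough; inconclusive = exactly half the replicates above a set limit; inactive = most replicates below a set limit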;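 also: all wells also contain fluconazole at 8 µg/ml as a sub-toxic cotreatment; 0% = median of DMSO wells and 100% = median of geldanamycin control wells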
Mdm2-MdmX inh – inhibitors of human Mdm2-MdmX association, primary screen, cell-based, luminescence, split luciferase, SaOS-2, uHTS | inhibition, % at 8 µM | Protein Mdm4 (Homo sapiens) + E3 ubiquitin-protein ligase Mdm2 (Homo sapiens), … | SaOS-2 split-luciferase Mdm2/MdmX complementation | AID 485346, 2010 | 330,000 compounds, 3% hits;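 active = inhibition of at least 50% at 8 µM in the primary screen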
Beta cell apopt – inhibitors of cytokine-induced beta cell apoptosis, primary screen, luminescence; 300,000 compounds, 0.8% hits; INS-1E cytokine-induced death, ATP luminescence, 48 h; percent of positive-control rescue, neutral wells zero; protection from apoptosis, % (concentration not given with the values);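 active = Every replicate reaches about 75%, or at least half do and their mean reaches it too, limit read from the data; inconclusive = At least half of replicates reach the limit but their mean does not; inactive = Under half of replicates reach the limit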;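 also: 0% = cytokine-treated negative control wells and 100% = positive control rescue; higher means more ATP so stronger rescue from cytokine killing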
CSC inhib – cancer stem cell viability inhibitors, primary screen, luminescence; inhibition, % at 7.5 µM; cancer stem cell-like cells viability; 300,000 compounds, 1.1% hits; in the data active = inhibition above about 75%; inconclusive = no clear call, values can overlap the other calls; tested in HMLE shEcad cells
PP5 primary – PP5 phosphatase inhibitors, primary screen, biochemical, fluorescence | 320,000 compounds, 0.18% hits | purified PP5c, OMFP substrate fluorescence | inhibition, % at 6.7 µM | Serine/threonine-protein phosphatase 5 (Homo sapiens), P53041;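 active = inhibition above the campaign's mean inhibition across all tested compounds plus 3 SD, cut at about 9.5% in these data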;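 also: 0% = DMSO only and 100% = 100 µM cantharidin control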
Mdm2 MdmX conf – Mdm2-MdmX complex disruptors, retested hits, confirmation, luminescence, single concentration; shares compounds with Mdm2-MdmX inh; Mdm2-MdmX binding, luminescent assay; inhibition, % at 8 µM; 10,000 compounds, 55% hits; in the data active = inhibition above about 40%
FLuc counter – full-length luciferase signal inhibition, confirmation, counter-screen for Mdm2/MdmX interaction inhibitor project, cell-based, single concentration, SaOS-2; inhibition, % at 8 µM; 6,200 compounds, 77% hits; SaOS-2 full-length luciferase counterscreen, luminescence; shares compounds with Mdm2-MdmX inh;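 active = mean inhibition at 8 µM reaching about 37%, which flags the compound as non-specific, limit read from the data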;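 also: p53-null SaOS-2 cells with luciferase driven by a doxycycline-inducible promoter; compound on cells about two nights before reading with doxycycline added after day one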
The depositor's hits bear a star; u = inconclusive; x = no result given.

SMILES	PP1 counter	Calb FLC	Mdm2-MdmX inh	Beta cell apopt	CSC inhib	PP5 primary	Mdm2 MdmX conf	others
O=C(c1cc(-c2ccncc2)nc2ccc(Cl)cc12)N1CCN(C(=O)C2CCCO2)CC1 (stereo not drawn)	1	2	2	-6	-6	1	x
Cn1c(C(=O)NN)cc2cc(OCc3ccccc3)ccc21	1	3	-7	1	-2	5	x
COc1ccccc1N1CCN(C(=O)Cn2ncc3c([nH]c4ccccc43)c2=O)CC1	-1	18	30	x	-5	1	x
O=C(NNc1ccccc1Br)C(O)(c1cccc(C(F)(F)F)c1)c1cccc(C(F)(F)F)c1	2	-4	94*	125*	12	4	78*	FLuc counter=87*
Cc1nc(C(=O)Nc2ccc(Cl)cc2)sc1C1(C)CC(c2cccc([N+](=O)[O-])c2)=NO1 (stereo not drawn)	4	-8	61*	14	5	0	36	FLuc counter=47*
COc1cc(OC)c2c(-c3cccc(-c4ccc(OC)c(OC)c4)c3)cc(=O)oc2c1	x	x	63*	x	x	x	52*	FLuc counter=86*
Cc1ccc(S(=O)(=O)N2CCN(C(=O)CNC(=O)c3sc4ccccc4c3Cl)CC2)cc1	-3	1	22	-2	x	0	x
CC(C)OCCCN(C)C1CCN(S(=O)(=O)c2ccc(-c3cc(C(F)(F)F)no3)s2)CC1	-4	15	50*	10	51	1	30
Cc1sc2nc(C(C)C)nc(SCC(=O)N3CCN(C(=O)c4ccco4)CC3)c2c1C	-1	18	17	-12	-13	1	x
Cc1cc(C(=O)COC(=O)c2ccccc2O)c(C)n1Cc1cccs1	1	-11	97*	8	5	2	94*	FLuc counter=21
Cc1ccc(NS(=O)(=O)c2cc([N+](=O)[O-])ccc2NNC(=S)Nc2cc(C)ccc2C)c(C)c1	3	-4	94*	u	80*	7	88*	FLuc counter=39*
Cn1c(/C=C/c2ccc(Cl)cc2)c([N+](=O)[O-])c(=O)n(C)c1=O	2	-6	64*	-5	57	2	44*	FLuc counter=37*
CCOC(=O)CNC(=O)CSc1nnc(NC(=O)c2ccc3c(c2)OCO3)s1	-2	x	12	-7	10	0	x
CCOc1cccc(C(=O)NC2CCCCC2)c1	1	7	-37	1	-1	-2	x
CN(C)c1ccc(NC2=C(Cl)C(=O)c3ccccc3C2=O)cc1	-3	x	100*	-21	147*	6	99*	FLuc counter=2
COc1cccc(C(=O)NNC2=C(C(=O)C(F)(F)F)CCC2)c1	-3	-27	23	1	24	0	x
COc1ccc(C2CC(=O)c3c(C)nc(N4CCN(Cc5ccccc5)CC4)nc3C2)cc1OC (stereo not drawn)	6	9	25	9	28	2	x
Cc1sc(NC(=O)c2ccccc2)c(C(c2ccc(Cl)cc2)N2CCN(CCO)CC2)c1C (stereo not drawn)	2	61	54*	-6	27	3	37	FLuc counter=84*
Cc1ccc(NC(=O)CCNC(=O)c2ccc(Cl)cc2)cc1F	-3	-22	16	-3	1	5	x
CS(=O)(=O)N(CC(=O)Nc1ccc(CC#N)cc1)c1ccc(C23CC4CC(CC(C4)C2)C3)cc1	11	11	64*	88*	38	5	-5
CC1(C(=O)OCC(=O)NC(=O)c2ccccc2)CC1(Cl)Cl (stereo not drawn)	14	1	16	-4	11	-1	x
O=C(CSc1nc(Nc2ccccc2)nc(N2CCOCC2)n1)NC1CCCCC1	-4	-6	15	-3	-4	4	x
Cc1ccc2c(c1)CCCN2CC(=O)Nc1cccc(S(=O)(=O)N2CCCC2)c1	3	x	4	0	x	0	x
CCC1CCCCN1CCCNC(=O)C1CCN(Cc2nc(-c3ccc(Cl)cc3)oc2C)CC1 (stereo not drawn)	-2	49	98*	16	9	-1	96*	FLuc counter=60*
COc1cccc(NC(=O)CCNS(=O)(=O)c2ccc3c(c2)CC(C)N3C(=O)C2CC2)c1 (stereo not drawn)	1	-2	21	0	-2	1	x
SMILES	PP1 counter	Calb FLC	Mdm2-MdmX inh	Beta cell apopt	CSC inhib	PP5 primary	Mdm2 MdmX conf	others
COCCCNC(=O)/C=C1\Sc2ccccc2N(Cc2ccccc2F)C1=O	0	5	88*	-16	25	0	53*	FLuc counter=38*
CCCOc1ccc(C(=O)Nc2ccc3c(c2)OCO3)cc1	-6	-12	-108	5	58	1	x
CCC1CCCCN1S(=O)(=O)c1ccc(NC(=O)c2nc(S(C)(=O)=O)ncc2Cl)cc1 (stereo not drawn)	3	-7	97*	108*	115*	6	100*	FLuc counter=1
CCOC(=O)c1ccc(-c2ccc(/C=N/NC(=O)CN(c3ccccc3Br)S(C)(=O)=O)o2)cc1	4	0	51*	8	41	2	-4
CCCSc1nnc(Sc2nnnn2-c2ccccc2)s1	4	18	66*	x	53	0	64*	FLuc counter=56*
CCCCCn1c(=O)c(C(=O)c2ccccc2)nc2ccccc21	2	8	7	3	-6	2	x
O=C(Nc1cccc(Cl)c1)Nc1csc([N+](=O)[O-])c1	1	-1	90*	126*	u	4	87*	FLuc counter=39*
Cc1ccc(S(=O)(=O)N2CCN(c3ncnc4scc(-c5ccccc5)c34)CC2)cc1	x	x	-10	15	21	x	x
